Among all 320,000 compounds or so, about 3,300 (1%) were called active. The entries come from a sample that favours actives as a whole. Values without a mark were called inactive.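 Rule for the calls: active = every valid replicate shows activation above 250% relative to neutral control wells; inactive = the rest, any valid replicate at or below 250%.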

A short description of this assay: restored growth of temperature-sensitive Mot1-301 yeast – S. cerevisiae, ATP luminescence, 38.5C, SUMOylation pathway inhibitor project, primary screen (AID 2716).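 Note: OY570 slx delta 5 strain wells were the positive control but not used for scaling.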 The settings on record: S. cerevisiae Mot1-301 growth rescue, at 18.8 µM, hits give high values, percent above DMSO median, 100 means doubled.
In the case of `Oc1oc(-c2ccccc2Br)nc1/C=N/c1ccccn1`, the growth rescue was 15.4%.
With `COc1cc(/C=N/O)cc(Br)c1OS(=O)(=O)c1ccc(C)cc1` the figure was 13.1%; with `COC(=O)c1cc2nc(-c3ccccc3)cc(C(F)(F)F)n2n1`, 295% (active).
Consider `COc1ccc(F)cc1S(=O)(=O)NCC(c1ccc2c(c1)OCO2)N1CCN(C)CC1` (stereo not given), for which the growth rescue is 72.2%.
For the compound `O=C(COC(=O)c1ccccc1O)NCc1ccco1`, the growth rescue was 0.0433%.
With `Cc1cccc(C)c1NC(=O)C(Cl)C(=O)c1ccccc1` (stereo not given) the figure was 474% (active).
With `CN(CCc1ccccc1)c1ccc([N+](=O)[O-])cn1` the figure was 9.85%.
Take `CC(C)(C)Oc1ccccc1Nc1nc(NCCO)nc(N2CCCC2)n1`: the growth rescue was 8.32%.
As for `Cc1cc(C)cc(Oc2c(C(F)(F)F)oc3cc(OCC(=O)O)ccc3c2=O)c1`, the growth rescue was -7.69%.
With `Fc1ccc2cnc(-c3ccccc3)cc2c1`, the growth rescue was 110%.
As to `Cc1cc(=O)n2nc(N3CCCC(C(=O)NCc4ccc(Cl)cc4)C3)sc2n1` (stereo not given), the growth rescue is 7.79%.
Regarding `Cc1cccc(N(C)C(=O)c2cc3c(=O)[nH]c4ccc(C)cc4c3s2)c1`, the growth rescue is 675% (active).
`Cn1c(N)c(C(=O)COC(=O)c2ccccc2NCc2ccco2)c(=O)n(C)c1=O`: the growth rescue is 72.4%.
With `Cc1ccc(NC(=O)COC(=O)CN2CCCCCC2=O)c(C)c1` the figure was 2.83%.
Regarding `CCC(CO)Oc1cc(NCc2ccccc2)c2ncn(C3CCCC3)c2c1` (stereo not given), the growth rescue is 9.9%.
For `CCOc1c(OC)cccc1C(=O)NCC1(c2ccccc2)CCCC1`, the growth rescue was 1.09%.
For the compound `Cc1ccc(CC2CC(=O)N(c3ccc4c(c3)OCCO4)C2=O)cc1` (stereo not given), the growth rescue is 1800% (active).
For `O=c1[nH]n2c(=O)c3c([nH]c2c1N=Nc1ccccc1)CCC3`, the growth rescue is -13.5%.
As for `CCOC(=O)c1cnc2ccc(F)cc2c1Nc1ccc2c(c1)OCCO2`, the growth rescue was 37%.
With `Cc1ccc(CC2CC(=O)N(c3cc(C)ccc3C)C2=O)cc1` (stereo not given) the figure was -12%; with `CCCCC1=CC2=CC(=O)C(C)(OC(=O)CC)C(=O)C2=CN1CCCOC(C)C` (stereo not given), 499% (active); with `O=C(NCC#CCSc1nnc(-c2cccc3ccccc23)o1)c1cccs1`, -7.8%.
On to `CCOc1cc(/C=N/O)cc(Br)c1OC`, for which the growth rescue was 341% (active).
`CCc1cc2c(=O)c(-c3ccc(F)cc3)c(C(F)(F)F)oc2cc1OCC(=O)O`: the growth rescue is 807% (active).
As to `COc1ccccc1-c1c(C#N)c(N)nc2c1CCC2`, the growth rescue was -0.44%.
For the compound `COc1cccc2sc3cc(NCC[C@@H]4CCCN4C)ccc3c(=O)c12`, the growth rescue is 4.78%.
As for `COc1cccc(NC(=O)CC2C(=O)NCCN2C(=S)Nc2ccc(F)cc2)c1` (stereo not given), the growth rescue is 3.83%.
Regarding `CCSC(C)CC1C/C(=N/O)c2c(C)noc2C1` (stereo not given), the growth rescue is 5.53%.
The same measure for `COc1ccc(N(CC(=O)Nc2cc(OC)ccc2OC)S(=O)(=O)c2c(C)noc2C)cc1`: 0.112%.
The same measure for `Cc1cc(C)c2nc(-c3cccnc3)cc(C(=O)Nc3ccc(S(=O)(=O)Nc4onc(C)c4C)cc3)c2c1`: 404% (active); for `Cc1ccc(OCCC(=O)Nc2ccc(S(=O)(=O)Nc3nccs3)cc2)cc1`: -18.7%; for `COc1ccc([N+](=O)[O-])cc1N(CC(=O)Nc1ccccc1C(=O)N1CCOCC1)S(C)(=O)=O`: -10.4%.
The same measure for `CSc1nc(N(C)NC(=O)c2cccc(C)c2)c2ccccc2n1`: -1.55%; for `COc1cc(NC(=O)C2=CC(c3ccc(C)cc3)=NS(=O)(=O)N2C)cc(OC)c1OC`: 18.9%.
Take `Cc1cc(NC(=O)CSCC(=O)NC(C)c2ccccc2)no1` (stereo not given): the growth rescue is 4.77%.
With `Nc1nc(SCCOc2ccccc2)n[nH]1`, the growth rescue is -18.7%.
The same measure for `Cc1csc2nc(O)c(C(=O)NCCN3CCOCC3)c(=O)n12`: 25.8%; for `O=C(Nc1ccccc1N1CCN(c2ccccc2)CC1)c1cccc(F)c1`: 516% (active); for `O=C(Nc1ccncc1)c1c(F)cccc1F`: -9.16%.
For `COCCn1c(Cc2cccn2C)nnc1SCC(=O)Nc1nccs1`, the growth rescue was 2.9%.
The same measure for `CCN(CC)c1ccc(NC(=O)C2CCC(CNc3c(N4CCCC4)c(=O)c3=O)CC2)c(C)c1` (stereo not given): 6.64%; for `Cc1ccc(NC(=O)N2CCC(O)(c3cccnc3)CC2)cc1`: 356% (active).
Take `O=C(Nc1ccc(-n2ccnc2P(=O)(O)c2ccccc2)cc1)c1ccccc1Br`: the growth rescue was 46.7%.
With `CC(=O)N1CCN(S(=O)(=O)c2c(F)cc(F)c(Cl)c2F)CC1`, the growth rescue is 9.01%.
With `O=C(CCc1ccccc1)NNC(=O)c1ccc(Br)cc1` the figure was 631% (active).
Consider `CS(=O)(=O)N(CC(=O)N/N=C/c1ccccn1)c1ccc(Oc2ccccc2)cc1`, for which the growth rescue is 6.74%.
For `S=C(c1ccc(-c2ccccc2)o1)N1CCCCC1`, the growth rescue is 32.2%.
Take `N#CC1=C(N)OC2=C(C(=O)CCC2)C1C1CC=CCC1` (stereo not given): the growth rescue is 435% (active).
In the case of `COc1ccc(NC(=O)Cn2c(-c3ccc(OC)cc3)cn(-c3ccc(C)cc3)c2=O)cc1`, the growth rescue was 259%.
On to `Cc1cccc(N2CCN(S(=O)(=O)c3ccc4[nH]c(=O)c(=O)[nH]c4c3)CC2C)c1` (stereo not given), for which the growth rescue was 2.34%.
As for `CCCCn1c(-c2cccc(C)c2)nc2cc3[nH]c(=O)c(C(C)C)nc3cc21`, the growth rescue was -29.3%.
Consider `CCOC(=O)c1ccccc1N1C(=O)C2Sc3[nH]c(=O)sc3C(/C=C/c3ccccc3)C2C1=O` (stereo not given), for which the growth rescue was 0.0979%.
Regarding `Cc1cc(OC(C)C(=O)Nc2ccc(S(=O)(=O)Nc3onc(C)c3C)cc2)cc(C)c1Cl` (stereo not given), the growth rescue was -7.5%.
In the case of `COc1ccc(N(CCC(=O)NCCc2ccccc2)S(=O)(=O)c2ccc(C)cc2C)cc1`, the growth rescue was -11.2%.
As to `CCOC(=O)c1c(S(=O)(=O)Nc2cccc(Cl)c2)c(C)n(C)c1C`, the growth rescue is -7.89%.
For `O=C(c1ccccc1)N1CCN(C(=O)c2cc3nc(-c4ccccc4)cc(C(F)(F)F)n3n2)CC1`, the growth rescue was -13.8%.
Turning to `CCC(CC)C(=O)Nc1ccc(S(=O)(=O)Nc2nccs2)cc1`, the growth rescue was 441% (active).
The same measure for `O=C1OCC2=C1C(c1ccccc1)CC(=O)N2c1cccc(F)c1` (stereo not given): 4.11%.
With `CCC(=O)Nc1ccc(C(=O)CSc2nnc(CNc3ccc(Cl)cc3)o2)cc1OC` the figure was -12.4%.
For the compound `CCOc1ccc(N(CC)S(=O)(=O)c2cccc3nsnc23)cc1`, the growth rescue was 487% (active).
Turning to `O=C(Nc1cccc(F)c1)NC1CCCCCCC1`, the growth rescue was 2.77%.
In the case of `Cc1ccc2c(c1)N(CC(=O)N1CCOCC1)C(=O)CO2`, the growth rescue is 4.76%.
In the case of `Cc1cc(C)nc(N/N=C/c2ccc([N+](=O)[O-])o2)n1`, the growth rescue was -7.8%.
For the compound `O=C1C2N=NN(CC(=O)N3N=C(c4cccc5ccccc45)CC3c3ccccc3)C2C(=O)N1c1ccccc1` (stereo not given), the growth rescue is -6.23%.
For `O=C(COc1ccc2c3c(c(=O)oc2c1)CCCC3)NCC(O)c1ccccc1` (stereo not given), the growth rescue is 1.8%.
In the case of `Cn1c(=O)c2c(SCC(=O)NCC3CCCO3)nc(CC(C)(C)C)nc2n(C)c1=O` (stereo not given), the growth rescue is 4.63%.
With `Cc1ccc(C)c(OCCC(=O)OCC(=O)c2ccc3c(c2)NC(=O)CO3)c1`, the growth rescue was 0.132%.
Turning to `Cc1ccc(CNC(=O)C2(C(F)(F)F)C/C(=C\Cc3ccccc3)CCCO2)o1` (stereo not given), the growth rescue is 17.2%.
For the compound `CCc1nc2ccccc2c(C(=O)NCc2ccc(OC)cc2)c1C`, the growth rescue is -10.8%.
In the case of `Cc1ccc(S(=O)(=O)N(C)c2nc3ccccc3n3c(C(C)C)nnc23)cc1`, the growth rescue was 138%.
Consider `Cc1ccc(C(=O)N/C(=C\c2ccc(F)cc2)C(=O)NCCN2CCOCC2)cc1`, for which the growth rescue was 49.4%.
As to `COc1ccc(Cl)cc1N(CC(=O)N1CCCCC1)S(C)(=O)=O`, the growth rescue is 316%.
For `Cc1ccc(S(=O)(=O)N(C)C)cc1NC(=O)COC(=O)C1COc2ccccc2O1` (stereo not given), the growth rescue is -1.18%.
For `COc1ccccc1OC(C)C(=O)Nc1ccc(S(=O)(=O)Nc2nccs2)cc1` (stereo not given), the growth rescue was 7.27%.
With `S=C(Nc1cccc(Cl)c1)Nc1ccc2c(c1)OCCO2` the figure was -16%.
For the compound `CN(NC(=O)c1ccccc1)c1nc2ccccc2nc1C(F)(F)F`, the growth rescue was 29.8%.
Consider `CO/N=C(/CS(=O)(=O)c1ccc(Br)cc1)c1ccc(OC)cc1`, for which the growth rescue is -7.59%.
Regarding `Cc1c(Cl)c([N+](=O)[O-])nn1CCCC(=O)NC(C)c1ccccc1` (stereo not given), the growth rescue is 3.65%.
Consider `CC(C)Cc1nc(Cl)c(C#N)c2c1CCC2`, for which the growth rescue was -9.85%.
As to `CCn1c(SCC(=O)N/N=C/C=C/c2ccccc2[N+](=O)[O-])nnc1-c1ccccc1`, the growth rescue was -1.22%.
Take `CCCCCCOc1ccc(OC(=O)c2cccnc2)cc1`: the growth rescue was 329% (active).
Consider `CCCCNC(=O)CSc1nc2n[nH]c(C)c2c(=N)n1-c1cccc(Cl)c1C`, for which the growth rescue was -7.38%.
The same measure for `COc1ccccc1/C=C/C(=O)NC1CC2CCC1C2` (stereo not given): -19.4%; for `Cc1csc(NC(=S)Nc2cccc(Cl)c2)n1`: 817% (active).
Consider `O=C(c1ccc(F)cc1)n1c(=S)nc2ccccn21`, for which the growth rescue is -34.1%.
With `NS(=O)(=O)c1cc2c(cc1Cl)NC(C(Cl)Cl)NS2(=O)=O` (stereo not given) the figure was -7.27%.
Regarding `Cc1cn(C)c(=O)n(C)c1=O`, the growth rescue was 274%.
In the case of `CCOc1ccc(/C=N/Nc2nncc(-c3ccccc3)n2)cc1OC`, the growth rescue was 999% (active).
Regarding `O=C(CCNC(=O)c1ccc(Cl)cc1)NC1CCCc2ccccc21` (stereo not given), the growth rescue was 118%.
`CC(NC(=O)c1ccc(Cl)cc1)C(=O)N1CCCCC1` (stereo not given): the growth rescue was 434% (active).
With `CCCCNS(=O)(=O)c1ccc(S(=O)(=O)n2cnc3ccccc32)cc1`, the growth rescue was -2.08%.
`CCc1c(C)nc(N2CCN(Cc3ccccc3)CC2)[nH]c1=O`: the growth rescue is 1390% (active).
Take `CCOc1cc(/C=N/NC(=O)c2cc(-c3ccccc3)nc3ccccc23)ccc1O`: the growth rescue was 15.1%.
On to `CC(C)c1cc(C(=O)N/N=C/c2ccoc2)c(O)c(C(C)C)c1`, for which the growth rescue is 2.88%.
Turning to `Cc1ccsc1C1C(C#N)=C(N)OC2=C1C(=O)CC(C)C2` (stereo not given), the growth rescue was -1.54%.

(Values after PubChem BioAssay AID2716 (Broad Institute, 2010).)
